The source of these data is PubChem BioAssay.

Several values for one entry are separate records, joined by “and”; a condition that tells them apart may be missing. Equal entries are not always repeated. Results filed as inconclusive are left out. Activity calls are given as the source filed them.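 How the source made its calls, unless noted: active means mean z-score across replicates of 1.96 or higher in either the MELAS or the Rieske mutant cell line; inactive means the rest.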

Test [1] is described as follows: viability loss in pontine glioma line – cell-based, SU-DIPG-XXV, MIPE5.0, CellTiter-Glo, qHTS, dose response (AID 1347065; cut-off not given, nearly all actives have AC50 up to about 26 µM;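 further: cells exposed to compound for 48 hours before ATP readout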). Conditions: CellTiter-Glo ATP luminescence. (In general: Cellular ATP, detected with luciferase, serves as a proxy for viable cell number.)
Test [2] can be described thus: SU-DIPG-VI glioma cell viability, MIPE4.0 library, CellTiter-Glo luminescence, qHTS (AID 1347066; cut-off not given, nearly all actives have AC50 up to about 30 µM;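 further: cells exposed to compound for 48 hours before readout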). Conditions: CellTiter-Glo ATP luminescence.
Test [3] in a line: SU-DIPG-XXV glioma cell viability, MIPE5.0 library, qHTS (AID 1347068; cut-off not given, nearly all actives have IC50 up to about 30 µM;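 on IC50: cells exposed to compound for 48 hours before viability readout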).
Test [4] can be described thus: sensitizers of A549 cells to miR-34 induction, primary screen, imaging, A549 dox-inducible miR-34, nuclei and caspase counts (AID 1347080;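 active means compounds whose cell count with miR-34 switched on is under 0.7 times the count with it off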). The note with it: A549 miR-34 inducible, Hoechst nuclei count, 48 h.
Test [5] is described as follows: survival rescue of mitochondrial mutant cells in low glucose, primary screen, MELAS cybrids, Rieske KO mouse fibroblasts, CellTiter-Glo (AID 1508586).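 Further: z relative to plate mean and SD of compound and empty wells.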
The target in test [6] is NAD(+) hydrolase SARM1 (Homo sapiens) (UniProt Q6SZW1). As to the kind of experiment: SARM1 TIR NADase inhibitors, cell lysate, NAD-Glo luminescence (AID 1508614;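 active means compound whose remaining NAD level is above about 45 nM, limit read from the data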). Conditions: SAM-TIR HEK293T lysate NADase, at 1 µM, stronger effect = higher value.
Test [7] addresses Mitogen-activated protein kinase 7 (Homo sapiens) (UniProt Q13164). Description: ERK5 transactivation activators in reporter cells, primary screen, cell-based, HTS (AID 1508626;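 active means luciferase signal above three times the same-plate solvent-only control wells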;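 further: luciferase driven by Gal4-ERK5 fusion binding five Gal4 sites before minimal TATA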). The note with it: HeLa Gal4-ERK5 transactivation, 18 h, at 5 µM, stronger effect = higher value.
Test [8] in a line: viability rescue of complex I mutant cybrids, primary screen, cell-based, galactose medium, ATP luminescence (AID 1645843;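 active means z-score of at least 1.8 in each of two replicates, scored against plate mean and spread of sample wells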;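 further: positive z means more ATP and so rescue of galactose-driven cybrid death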). Conditions: complex I mutant cybrid cells, 72 h, stronger effect = higher value.
Test [9] can be described thus: JHH-DIPG-1 glioma cell viability, MIPE5.0 library, CellTiter-Glo luminescence, qHTS (AID 1347067; cut-off not given, nearly all actives have AC50 up to about 26 µM;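 further: cells exposed to compound for 48 hours before readout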). The note with it: JHH-DIPG-1 glioma viability, CellTiter-Glo ATP luminescence.
Test [10] can be described thus: LFS_MB_P medulloblastoma growth inhibition, cell-based, chromothripsis tumors, cisplatin or BGB combos (AID 1671449; in the data active means inhibition above about 80%;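 further: cells exposed for 96 hours; 0% = vehicle DMSO and 100% = killing by high DMSO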). The note with it: LFS_MB_P medulloblastoma cells.
Test [11] in a line: HDN33 neuroblastoma growth inhibition, cell-based, chromothripsis tumors, cisplatin or BGB combos (AID 1671450; in the data active means inhibition above about 80%;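 further: cells exposed to compound for four days; 0% = vehicle DMSO and 100% = cell killing by high DMSO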). The note with it: HDN33 neuroblastoma cells, stronger effect = higher value.
Test [12] is described as follows: ICB984 medulloblastoma cell growth inhibition, synergistic combos for chromothripsis tumors, cisplatin or BGB combos (AID 1671451; call rule not given here;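 further: cells exposed for 96 hours before readout; 0% = vehicle DMSO and 100% = killing by high DMSO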). Conditions: ICB984 medulloblastoma cells, drug combinations, stronger effect = higher value.
Test [13] in a line: LFS_MB_1R medulloblastoma cell growth inhibition, synergistic combos for chromothripsis tumors, cisplatin or BGB combos (AID 1671452; in the data active means inhibition above about 80%;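 further: cells exposed for 96 hours before readout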). Conditions: LFS_MB_1R medulloblastoma cells, stronger effect = higher value.
A short description of test [14]: HTB85 osteosarcoma cell growth inhibition, synergistic combos for chromothripsis tumors, BGB or cisplatin IC20 combos (AID 1671453; in the data active means inhibition above about 80%;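 further: cells exposed for 96 hours before readout; 0% = vehicle DMSO and 100% = high DMSO killing control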). Conditions: HTB85 osteosarcoma cells, drug combinations, stronger effect = higher value.
A short description of test [15]: CRL2098 osteosarcoma cell growth inhibition, synergistic combos for chromothripsis tumors, BGB or cisplatin IC20 combos (AID 1671454; in the data active means inhibition above about 80%;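 further: cells exposed for 96 h before readout; 0% = vehicle DMSO and 100% = killing by high DMSO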). Conditions: CRL2098 osteosarcoma cells, drug combinations, stronger effect = higher value.
Test [16] in a line: HD-MB03 medulloblastoma cell growth inhibition, synergistic combos for chromothripsis tumors, BGB or cisplatin IC20 combos (AID 1671455; in the data active means inhibition above about 83%;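 further: 0% = vehicle DMSO and 100% = high DMSO as cytotoxic control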). The note with it: HD-MB03 medulloblastoma cells, stronger effect = higher value.
Where [17] appears, read: stronger effect = lower value, cell number ratio, induced over uninduced.
Setting [18] is: measured here: relative caspase fold change +Dox/-Dox.
The mark [19] stands for this setting: measured here: total cells with miR-34 induction, stronger effect = lower value.
Where [20] appears, read: measured here: total cells without miR-34 induction.
Where [21] appears, read: MELAS cybrid survival, CellTiter-Glo 48 h, stronger effect = higher value.
Where [22] appears, read: Rieske KO mouse fibroblast survival, CellTiter-Glo 72 h.
Where [23] appears, read: measured here: combination with BGB IC40, at 0.05 µM.

Chain of NAD(+) hydrolase SARM1 (Homo sapiens) (Q6SZW1 whole entry, looked up, the tested form may be a part): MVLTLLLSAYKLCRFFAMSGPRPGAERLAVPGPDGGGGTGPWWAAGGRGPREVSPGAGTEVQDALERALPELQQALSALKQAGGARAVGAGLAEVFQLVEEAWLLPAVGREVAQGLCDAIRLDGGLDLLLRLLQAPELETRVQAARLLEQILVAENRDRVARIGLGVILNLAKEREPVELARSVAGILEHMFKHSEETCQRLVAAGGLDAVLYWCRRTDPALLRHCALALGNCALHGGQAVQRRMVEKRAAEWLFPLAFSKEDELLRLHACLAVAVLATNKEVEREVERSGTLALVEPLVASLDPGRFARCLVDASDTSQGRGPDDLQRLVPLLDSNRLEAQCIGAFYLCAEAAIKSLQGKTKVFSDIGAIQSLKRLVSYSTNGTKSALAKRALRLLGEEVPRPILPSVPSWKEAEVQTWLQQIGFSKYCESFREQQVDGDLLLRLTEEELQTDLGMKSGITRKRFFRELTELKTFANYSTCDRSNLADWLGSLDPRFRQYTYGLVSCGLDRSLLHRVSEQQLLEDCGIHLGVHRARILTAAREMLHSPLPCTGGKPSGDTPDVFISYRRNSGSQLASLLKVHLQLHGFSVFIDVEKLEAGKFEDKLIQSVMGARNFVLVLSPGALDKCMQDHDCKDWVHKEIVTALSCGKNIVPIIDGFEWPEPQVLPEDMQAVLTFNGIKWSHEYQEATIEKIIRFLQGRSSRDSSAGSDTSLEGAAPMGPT
Chain of Mitogen-activated protein kinase 7 (Homo sapiens) (Q13164 whole entry, looked up, the tested form may be a part): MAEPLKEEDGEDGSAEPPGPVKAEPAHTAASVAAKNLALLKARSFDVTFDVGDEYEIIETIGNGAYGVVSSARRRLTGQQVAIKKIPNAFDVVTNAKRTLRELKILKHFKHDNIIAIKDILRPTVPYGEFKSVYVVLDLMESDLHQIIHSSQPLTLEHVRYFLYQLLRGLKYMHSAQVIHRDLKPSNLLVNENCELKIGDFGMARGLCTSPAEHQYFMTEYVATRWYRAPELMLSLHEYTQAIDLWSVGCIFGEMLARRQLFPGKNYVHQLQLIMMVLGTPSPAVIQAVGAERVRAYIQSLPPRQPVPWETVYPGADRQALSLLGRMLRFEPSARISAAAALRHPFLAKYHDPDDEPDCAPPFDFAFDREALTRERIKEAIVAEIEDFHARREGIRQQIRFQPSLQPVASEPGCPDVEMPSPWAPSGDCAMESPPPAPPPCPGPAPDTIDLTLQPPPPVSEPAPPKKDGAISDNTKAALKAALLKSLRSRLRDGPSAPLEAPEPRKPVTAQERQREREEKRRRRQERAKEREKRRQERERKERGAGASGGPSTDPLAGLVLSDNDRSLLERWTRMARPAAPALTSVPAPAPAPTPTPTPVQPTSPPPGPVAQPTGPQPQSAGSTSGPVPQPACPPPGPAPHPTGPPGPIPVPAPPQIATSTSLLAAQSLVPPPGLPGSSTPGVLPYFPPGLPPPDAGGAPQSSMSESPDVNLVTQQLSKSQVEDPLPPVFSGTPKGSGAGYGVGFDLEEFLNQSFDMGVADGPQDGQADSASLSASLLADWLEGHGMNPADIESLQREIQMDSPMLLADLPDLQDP

Consider `COc1cc(OC)c(C(=O)CCCN2CCCC2)c(OC)c1`, for which the outcome in test [1], in test [2] and in test [3] was inactive. Besides, the fold change in test [4] (setting [17]) is 0.858 (inactive) and 0.948 (inactive) and 0.902 (inactive); in test [4] (setting [18]), 1.32 and 1.94 and 0.958. Further, the cell count in test [4] (setting [19]) was 8900 and 10500 and 8390; in test [4] (setting [20]) it was 10400 and 11000 and 9300. In addition, the z-score in [5] (setting [21]) was -0.379 (inactive) and 0.339 (inactive); in [5] (setting [22]), -0.346 and 0.199; in test [8], 0.65 (inactive). The remaining NAD in test [6] is 10 nM (inactive). In addition, in test [7], the luciferase signal is 40 AU (inactive).
The AC50 is the concentration giving half of the maximal activity seen. With `COC(=O)Nc1nc2ccc(Sc3ccccc3)cc2[nH]1`, the AC50 in test [1] is 742 nM (active). In addition, the result in [2] and in [3] was inactive. For the same compound, the z-score was 1.35 (inactive) and -2.36 (inactive) and -2.06 (inactive) in [5] (setting [21]); -0.0455 and -0.127 and 1.14 in test [5] (setting [22]); -1.72 (inactive) in test [8]. For the same compound, the remaining NAD in test [6] was 10 nM (inactive). Moreover, in test [7], the luciferase signal was 36 AU (inactive).
For the compound `CN(Cc1cc(Br)cc(Br)c1N)C1CCCCC1`, the concentration at half-maximal activity (AC50) in test [1] was 16600 nM (active); in [9], 26300 nM (active). In [3], the compound was classed as inactive. The fold change in [4] (setting [17]) was 0.928 (inactive) and 0.903 (inactive) and 0.881 (inactive); in test [4] (setting [18]) it was 0.942 and 3.08 and 1.05. In addition, the cell count in test [4] (setting [19]) is 8160 and 11000 and 9390; in test [4] (setting [20]), 8790 and 12200 and 10700. Moreover, the z-score was -0.2 (inactive) and -0.238 (inactive) and -0.0697 (inactive) in test [5] (setting [21]); 0.932 and -0.166 and 0.184 in [5] (setting [22]); -1.71 (inactive) in test [8]. Moreover, the remaining NAD in test [6] is 10 nM (inactive). Further, the luciferase signal in test [7] was 56 AU (inactive).
For `Cc1ccc(S(=O)(=O)NC(=O)NN2CC3CCCC3C2)cc1` (centres undefined), the call in test [1], in [9] and in test [3] was inactive. For the same compound, the fold change is 0.889 (inactive) and 0.88 (inactive) in test [4] (setting [17]); 1.81 and 0.848 and 0.946 in test [4] (setting [18]). Besides, the cell count was 8400 and 8080 and 10300 in test [4] (setting [19]); 9450 and 9180 and 11600 in test [4] (setting [20]). In addition, the z-score in test [5] (setting [21]) was -0.361 (inactive) and -0.892 (inactive) and 0.121 (inactive); in [5] (setting [22]) it was 0.53 and -0.111 and 0.139; in test [8], 0.595 (inactive). Further, in test [6], the remaining NAD was 10 nM (inactive). Besides, in [7], the luciferase signal was 36 AU (inactive).
In general, IC50 refers to the concentration that gives 50% inhibition. By inhibition is commonly meant the relative decrease from the control value, in per cent. For `Nc1nc(=S)c2[nH]cnc2[nH]1`, the results for the AC50 in test [1] and in test [9] were 1480 nM (active) and 1050 nM (active), respectively. Besides, in test [3], the IC50 is 4170 nM (active). Moreover, the fold change in [4] (setting [17]) was 1.16 (inactive); in test [4] (setting [18]), 0.96. The cell count in test [4] (setting [19]) came to 1820; in test [4] (setting [20]) it was 1580. The remaining NAD in test [6] is 10 nM (inactive). For the same compound, the luciferase signal in test [7] is 52 AU (inactive). Further, the inhibition in test [10] (at 0.5 µM, stronger effect = higher value) is -26.3% (inactive); in test [10] (measured here: combination with BGB IC20, at 0.005 µM) it was -7.21%; in [10] (measured here: combination with BGB IC40, at 0.005 µM), -35.9%; in [10] (setting [23]), -9.84%; in test [10] (measured here: combination with cisplatin, at 0.5 µM, stronger effect = higher value), -38.8%; in test [10] (measured here: combination with cisplatin, at 5 µM, stronger effect = higher value), -43.8%. Further, the inhibition is 73.6% in test [11] (BGB combo, at 5 µM); 33.6% (inactive) in [11] (at 0.5 µM); 70.5% in [11] (cisplatin combo, at 5 µM); 23.3% in [11] (measured here: with BGB IC20 combination, at 0.5 µM); 18.7% in [11] (measured here: with cisplatin IC20 combination, at 0.5 µM); 80.7% in test [11] (single agent, at 5 µM). The inhibition in [12] (BGB IC20 combo, at 0.005 µM) was -12.4%; in test [12] (BGB IC40 combo, at 0.005 µM), -52.4%; in test [12] (BGB IC40 combo, at 0.05 µM), -32.5%; in test [12] (at 0.5 µM) it was -36% (inactive); in test [12] (cisplatin combo, at 0.05 µM) it was -37.7%; in [12] (cisplatin combo, at 0.5 µM), -55.5%. The inhibition in test [12] (cisplatin combo, at 5 µM) was -19.8%; in [12] (measured here: 5 uM single agent, at 5 µM), -9.37%; in test [13] (at 0.5 µM), -22.2% (inactive); in test [13] (setting [23]) it was 5.91%; in test [13] (measured here: combination with cisplatin, at 0.5 µM), -61.3%; in test [13] (measured here: combination with cisplatin, at 5 µM) it was -34.3%. Besides, the inhibition was 1.06% (inactive) in test [14] (at 0.5 µM); 3.8% in test [14] (measured here: with BGB IC20, at 0.5 µM); 46% in test [14] (measured here: with BGB IC20, at 5 µM); -7.75% in test [14] (measured here: with cisplatin IC20, at 0.5 µM); 16.3% in test [14] (measured here: with cisplatin IC20, at 5 µM); 52.5% in test [14] (single agent, at 5 µM). For the same compound, the inhibition was -31.6% (inactive) in [15] (at 0.5 µM); -18.7% in [15] (measured here: combination with BGB at IC20, at 0.5 µM); -26.5% in test [15] (measured here: combination with cisplatin at IC20, at 0.5 µM); -3.75% (inactive) in test [16] (at 0.5 µM); -3.35% in test [16] (measured here: combo with BGB at IC20, at 0.5 µM); -7.29% in test [16] (measured here: combo with cisplatin at IC20, at 0.5 µM).
